KB-V1 MDR tox: kills drug-selected multidrug resistant KB-V1 cells; KB-V1 MDR cells viability, CellTiter-Glo, 72 h; Potency, µM (top dose mostly 46.1 µM), actives largely listed as cytotoxic; actives 3.4% (n = 400,000); AID 1347076; also: nearly all actives have a fitted effect of over 60% in size
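Potencies derive from concentration-effect curves fitted to normalized luminescence (CellTiter-Glo) of KB-V1 cells treated for 72 h at 37 degrees C in phenol-red-free DMEM containing 10% FBS.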
HT1080 IDH1KD tx: HT-1080 IDH1 knockdown cell toxicity (counter line). HT-1080 IDH1 knockdown viability, ATP luminescence, 48 h. Potency, µM (doses to about 46.1 µM), for inactives: at the highest dose activity, negative = toxicity, hits mostly cytotoxic. actives 2% (n = 360,000). AID 686971;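 also: 0% = DMSO wells and -100% = cell-free medium wells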
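% activity derives from luminescence (CellTiter-Glo), normalised to DMSO and no-cell wells. HT-1080-IDH1KD cells, 750/well, had 48 h compound exposure at 37 °C.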
HT1080-NT tox: kills 2HG-producing HT-1080-NT fibrosarcoma cells; HT-1080-NT fibrosarcoma viability, CellTiter-Glo ATP luminescence, 48 h; Potency, µM (highest dose often 46.1 µM), for inactives: top-dose activity, negative = less viability, hits mostly cytotoxic; actives 1.6% (n = 360,000);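 also: NT is the 2HG producing partner of a matched IDH1 knockdown line; 0% = DMSO-treated cells and -100% = media-only wells without cells; nearly all actives have a fitted effect of over 55% in size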
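750 cells/well, RPMI + 5% FBS; 2 h settle, compound pin-transfer, 48 h at 37 degrees C. CellTiter-Glo 10 min RT, luminescence. Normalized to DMSO and media-only wells.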
KB-3-1 cytotox: kills parental KB-3-1 adenocarcinoma cells. KB-3-1 viability, CellTiter-Glo ATP luminescence, 72 h. actives 1.4% (n = 400,000). AID 1347075. Potency, µM (doses to about 46.1 µM), actives largely listed as cytotoxic; also: nearly all actives have a fitted effect of over 60% in size
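Using CellTiter-Glo luminescence, growth of non-resistant KB-3-1 adenocarcinoma cells is assessed 72 h after pin-tool compound addition at 37 °C. Normalized responses across the concentration series yield fitted curves.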
Starred values were filed as active, the others as inactive; i = inactive; ? = inconclusive; . = not tested or not shown; [ ] = dose if it differs, or a comment. Hits are enriched below; roughly 5.7% of the tested compounds scored in any of these assays. Calls follow the shape of the dose curve; as a rule, active = well fitted curve in the direction sought with a large enough effect; inconclusive = small, poorly fitted or top-dose-only effect, or another doubt; inactive = no such curve, though single readings can be large; an effect the other way counts as inactive or inconclusive. Unless noted, % is scaled to controls: 0 for no effect and ±100 for the full control effect; potency is read from the fitted curve at half-maximal effect.

SMILES	KB-V1 MDR tox	HT1080 IDH1KD tx	HT1080-NT tox	KB-3-1 cytotox
Cc1nn(Cc2cccc(F)c2)c(C)c1NC(=O)c1ccc(COc2ccccc2Cl)cc1	2.59µM*	?	2µM*	i
CC(C)c1ccc(NC(=O)C2Cc3c(-c4ccco4)ccnc3O2)cc1 (stereo unspecified)	20.6µM*	?	?	i
FC(F)(F)c1cccc(NC(=S)Nc2ccc(Cl)c(Cl)c2)c1	i	?	?	?
CCCCCc1c(CC)ncn1CCc1ccccc1OC	?	?	25.9µM*	16.4µM*
COc1ccc(CCNC(=O)C2CCCN(S(=O)(=O)N3CC(C)CC(C)C3)C2)cc1OC (stereo unspecified)	?	15.8%	8.7%	i
CCSc1nc(-c2ccc(OC)cc2)n(-c2nc3ccccc3s2)n1	11.6µM*	12.6%	0.3%	i
CCOc1cc(C(=O)Nc2ccc(C)cc2C)ccc1OCC(=O)N1CCCCC1	i	2.2%	8.1%	i
COc1ccccc1C(=O)Nc1ccccc1SCc1cc(=O)c2ccccc2[nH]1	i	.	.	i
COc1cc2c(NC3CCN(C(C)C)CC3)nc(N3CCCN(C)CC3)nc2cc1OCCOCCN(C)C	i	.	.	?
CN(C)c1nccc(N(Cc2ccccc2)Cc2ccccc2)c1C#N	13µM*	-1.9%[9.24 µM]	-18.3%	?
CC(OC(=O)/C(C#N)=C/c1ccc(N(C)C)cc1)C(=O)N(C)c1ccccc1 (stereo unspecified)	18.4µM*	-6.1%	-1.3%	i
COc1ccccc1NC(=O)c1ccc(-c2ccc(Br)cc2)o1	3.26µM*	18.4µM*	?	5.8µM*
COc1cccc(-n2nnnc2SCC(=O)Nc2ccc3c(c2)OCCO3)c1	i	?	14.1µM*	i
CC(=O)c1c(C(C)=O)c(C)n(-c2cccc([N+](=O)[O-])c2)c1C	i	-4.5%	-6.2%	i
O=C(Nc1nc2ccccc2[nH]1)c1ccc(F)cc1	?	?	-0.1%[9.24 µM]	?
C=CC[C@@H](Cc1ccc(F)cc1)C(=O)OC[C@H]1CCCN1C(=O)[C@@H](CC=C)CC(=O)N(CCO)Cc1ccccc1	i	-27.7%	-18.3%	i
C/C(=N\NC(=O)c1nnn(-c2nonc2N)c1CN(C)c1ccccc1)c1ccccc1O	i	?	?	6.51µM*
O=C(O)c1cccc(Nc2nc3ccccc3nc2NS(=O)(=O)c2ccccc2)c1	i	-0.7%	1.0%	i
CN(C)S(=O)(=O)N1CCN(CC(=O)Nc2ccc(Br)cc2)CC1	i	-0.3%	6.5%	i
Cc1cccc(CSCCNC(=S)Nc2ccccc2)c1	18.4µM*	-11.0%	-10.2%	?
COc1ccccc1C(=O)OCc1cc(=O)n2nc(C(C)C)sc2n1	i	.	.	i
O=C(Nc1ncc(Cc2cccc(Cl)c2)s1)c1cccs1	13µM*	?	?	?
CC1CCCN(CCOc2ccc3ccccc3c2Br)C1 (stereo unspecified)	?	18.4µM*	20.6µM*	?
COC(=O)[C@@]1(Cc2ccc(F)cc2)[C@H]2c3cc(C(=O)N4CCCC4)n(Cc4ccc(C)o4)c3C[C@H]2CN1C(=O)c1ccccc1	i	20.6µM*	?	?
CC(C)(C)C(C(=O)NC1CCCC1)N1CCN(c2ncccc2C#N)CC1 (stereo unspecified)	i	4.9%	0.0%	i
SMILES	KB-V1 MDR tox	HT1080 IDH1KD tx	HT1080-NT tox	KB-3-1 cytotox
CN(C)CCCOC(=O)N1c2ccccc2C=Cc2ccccc21	i	-10.2%	-14.3%	25.9µM*
CC1CCCCN1C(=O)c1ccc(COc2ccc([N+](=O)[O-])cc2)o1 (stereo unspecified)	18.4µM*	16.6%	7.0%	i
CN(Cc1ccccc1)C(=O)CC(c1ccccc1)c1cc(Cl)ccc1O (stereo unspecified)	13µM*	?	?	?
CCOc1ccc(CCNC(=O)c2cc3c(s2)-c2ccccc2OC3)cc1OCC	?	.	.	i
O=C(Nc1ccncc1)c1ccc(Cl)c(S(=O)(=O)N2CCCCC2)c1	?	8.2µM*	?	?
CCOC(=O)C1=C(CSc2nc3ccccc3s2)NC(=O)NC1c1ccc(OC)cc1 (stereo unspecified)	16.4µM*	?	?	?
CCOC(=O)c1c(NC(=O)COc2ncnc3ccccc23)sc(C(C)=O)c1C	i	-2.0%	-9.1%	i
COc1ccccc1NC(=O)C1=C(C)Nc2nc(SCc3ccccc3)nn2C1c1ccccn1 (stereo unspecified)	i	.	.	i
O=S(=O)(Nc1ccccc1N1CCCC1)c1ccccc1C(F)(F)F	i	-3.5%	1.2%	i
Cc1cccc(Nc2nc(N)nc(CN3CCN(c4ccccc4)CC3)n2)c1	14.6µM*	-1.7%	-5.9%	i
COc1cccc(C2c3cc4c(cc3OC(N3CCCC3)C2C)OCO4)c1O (stereo unspecified)	8.2µM*	?	?	20.6µM*
Cc1ccc(C(=O)CSc2nnc(COc3cccc4cccnc34)o2)cc1	i	?	?	i
COc1ccc(C(=O)c2ccc(Br)cc2)c2ccccc12	18.4µM*	3.1%	-0.5%	?
CCc1ccc(NC(=O)CN2C(=O)C3CCCN3c3ccc(S(=O)(=O)N(CC)CC)cc32)cc1 (stereo unspecified)	i	.	.	i
Cc1nnc(NCc2ccc(F)cc2)c2c1nnn2Cc1ccccc1Cl	i	.	.	i
COc1ccc(-c2noc3c2-c2nc(-c4ccccc4C)sc2CC3)cc1	?	?	13µM*	18.4µM*
O=C1CCC2=C1C(c1ccccc1Cl)N=C(Nc1nc3ccccc3o1)N2 (stereo unspecified)	i	.	.	i
COC(=O)c1sccc1NC(=O)CSc1ccccc1NS(=O)(=O)c1ccc(Br)cc1	4.11µM*	-3.3%	1.2%	20.6µM*
Cc1ccc2oc(=O)cc(CN3CCN(C/C=C/c4ccccc4)CC3)c2c1	i	10.4%	-0.2%	i
CC[n+]1c(/C=C/Nc2ccccc2)oc2ccc(OC)cc21	i	-1.0%	-14.1%	i
Cc1cccc(N2CCN(CCNC(=O)C3COc4ccccc4C3)CC2)c1C (stereo unspecified)	i	.	.	i
Cc1ccc(CNC(=O)c2cnc3c(-c4ccccc4)c(C)nn3c2C)o1	i	.	.	i
Cc1ccc(C)c2[nH]c(=O)c(CN(CCN3CCCC3)C(=O)Nc3ccc(F)cc3)cc12	i	?	16.4µM*	?
CCOC(=O)C1NN=C(C(=O)c2ccccc2)C1c1ccccc1 (stereo unspecified)	20.6µM*	-6.0%	-5.7%	i
COc1c(/C=N/Nc2ccc([N+](=O)[O-])cc2[N+](=O)[O-])c(C)nn1-c1ccccc1	i	7.9%	9.8%	i
Nc1nc(CN2CCN(c3ccccc3F)CC2)nc(Nc2ccc3c(c2)OCCO3)n1	9.2µM*	-18.7%	-3.5%	?
Cc1cc(C)cc(OCC(=O)Nc2nc3c(s2)CC(C(C)(C)C)CC3)c1 (stereo unspecified)	i	.	.	i
CCOc1cccc(/C=N/NC(=O)c2cccnc2)c1O	?	5.17µM*	?	i
CCCCNC(=O)CCCn1c(=O)c2ccccc2n(CC(=O)Nc2ccccc2OCC)c1=O	i	.	.	i
COc1ccccc1NC(=O)c1ccc(CN(c2cc(Cl)ccc2C)S(=O)(=O)c2ccccc2)cc1	i	-0.7%	-2.0%	i
